# HT1080NT lethal = qHTS for induction of synthetic lethality in tumor cells producing 2HG: qHTS for the HT-1080-NT fibrosarcoma cell line; HT-1080-NT fibrosarcoma viability, CellTiter-Glo ATP luminescence, 48 h; Potency, µM (top dose mostly 46.1 µM), usual class: cytotoxic; 360,000 tested, 1.6% active;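 also: NT is the 2HG producing partner of a matched IDH1 knockdown line; nearly all actives have a fitted effect of over 55% in size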
#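 Toxicity toward the 2HG-producing NT line was scored as %Activity, normalised to DMSO and no-cell wells, from CellTiter-Glo luminescence after 48 hours' treatment.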
# HepG2 tox = qHTS for Inhibitors of TGF-b: Cytotox Counterscreen; HepG2 CAGA-GFP viability, ATP luminescence, 18 h; Potency, µM (top dose mostly 46.1 µM), hits mostly cytotoxic; 410,000 tested, 0.76% active; AID 588856, 2011
#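 HepG2 CAGA-GFP cells (1000/well, DMEM with 1% FBS) received compound, then TGF-beta at 500 pg/mL final, and were incubated 18 hours at 37 degrees C. Viability was read by CellTiter-Glo luminescence. Media-only wells were set as complete cell-killing and DMSO as no toxicity.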
# TGFb SMAD3 inh = qHTS for Inhibitors of TGF-b | HepG2 CAGA-GFP TGF-b/SMAD3 reporter, GFP fluorescence, 18 h; TGF-beta stimulated, 500 pg/mL final | Potency, µM (highest dose often 46.1 µM), actives largely listed as inhibitors | 410,000 tested, 1.2% active | AID 588855, 2011; also: nearly all actives have a fitted effect of over 65% in size
#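 Cell-based qHTS in HEPG2 carrying a CAGA-GFP Smad reporter; compounds added before 500 pg/mL final TGF-beta, 18 h incubation at 37 degrees C, GFP fluorescence quantified per cell by imaging cytometry.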
# KB-3-1 cytotox = qHTS assay for MDR1-selective chemotherapeutics: Primary screen using the parental adenocarcinoma cell KB-3-1; Potency, µM (top dose mostly 46.1 µM), most hits filed as cytotoxic; 400,000 tested, 1.4% active; KB-3-1 viability, CellTiter-Glo ATP luminescence, 72 h; also: nearly all actives have a fitted effect of over 60% in size
#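 Here the drug-naive KB-3-1 line serves as comparator for MDR sub-line selectivity; cells received compound titrations, 72 h at 37 °C, then CellTiter-Glo readout.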
# HT1080 IDH1KD tx = qHTS for induction of synthetic lethality in tumor cells producing 2HG: qHTS for the HT-1080-IDH1KD cell line. HT-1080 IDH1 knockdown viability, ATP luminescence, 48 h. 360,000 tested, 2% active. Potency, µM (highest dose often 46.1 µM), hits mostly cytotoxic
#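 HT-1080-IDH1KD cells (IDH1 knocked down), 750/well in RPMI with 5% FBS, treated with compound 48 h at 37 degrees C. Viability by CellTiter-Glo luminescence, normalised to DMSO and no-cell wells; concentration-response curves classed.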
# KB-V1 MDR tox = qHTS assay for MDR1-selective chemotherapeutics: Primary screen using the drug-selected MDR subline cells KB-V1 | KB-V1 MDR cells viability, CellTiter-Glo, 72 h | Potency, µM (highest dose often 46.1 µM), hits mostly cytotoxic | 400,000 tested, 3.4% active | AID 1347076, 2019; also: nearly all actives have a fitted effect of over 60% in size
#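 qHTS viability screen in drug-selected KB-V1 MDR cells: 72 h compound treatment at 37 degrees C, ATP luminescence end point.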
# Hits are given with their value; n = inactive; u = inconclusive; x = no result shown; [ ] = dose if it differs, or a comment. Only some compounds are listed: those with a hit (about 6.6% of all), similar ones and a draw of the others. Calls follow the shape of the dose curve; as a rule, active = well fitted curve in the direction sought with a large enough effect; inconclusive = small, poorly fitted or top-dose-only effect, or another doubt; inactive = no such curve, though single readings can be large; an effect the other way counts as inactive or inconclusive.
SMILES,HT1080NT lethal,HepG2 tox,TGFb SMAD3 inh,KB-3-1 cytotox,HT1080 IDH1KD tx,KB-V1 MDR tox
COc1ccc(S(=O)(=O)Nc2ccccc2C(F)(F)F)cc1,n,n,n,n,u,n
CCOc1ccccc1NC(=O)C1CCN(S(=O)(=O)c2ccc3c(c2)CCCN3C(C)=O)CC1,x,n,u,n,x,n
Cc1ccc(C(=O)N2CCN(c3ccc(NC(=O)COc4ccccc4C)cc3)CC2)cc1,n,n,n,18µM,n,u
COc1ccc(N(C(=O)/C=C\C(=O)Nc2ccc(C)cc2)C(C(=O)NCc2ccco2)c2ccc(C)cc2)cc1 (stereo not given),x,n,n,x,x,x
CCN(CC)S(=O)(=O)c1cccc(C(=O)N[C@H](C(=O)Nc2nc3ccccc3s2)C(C)C)c1,n,n,u,n,n,n
COc1ccc(-c2nn(CC(=O)NCCc3ccccc3)c(=S)n2C)cc1,n,n,n,u,n,16µM
Cc1ccc(C(=O)NC(=S)Nc2cccc3c(C)cc(C)nc23)cc1,n,n,n,u,n,14.6µM
COc1ccccc1-c1cc(C(=O)NCc2ccccc2)c2c(-c3ccc(C)cc3)[nH]nc2n1,x,n,n,n,x,n
COc1ccc(N(C(=O)c2ccccc2)S(=O)(=O)c2ccc3c(c2)n(C)c(=O)n3C)cc1,x,n,n,n,x,n
Cc1ccsc1/C=N/NC(=O)C(O)c1ccccc1 (stereo not given),n,n,n,n,n,n
O=C(O)c1cccc(-c2ccc(/C=N/NC(=O)c3cccnc3)o2)c1,n,n,n,n,n,n
C/C(=N\NC(=O)c1ccc(NS(=O)(=O)c2cccs2)cc1)c1ccccc1,n,n,n,n,n,n
CCn1cc([N+](=O)[O-])c(C(=O)N2N=C(c3ccc(Cl)c(Cl)c3)CC2c2ccccc2O)n1 (stereo not given),23.1µM,n,11.2µM,u,u,u
CC1CCN(S(=O)(=O)c2ccc3nc(Nc4ccc(C#N)cc4)ccc3c2)CC1,x,n,10µM,u,x,u
Cc1ccc(-n2nc3c(N4CCC(C(=O)NCc5ccc(C)o5)CC4)nnc(C)c3c2C)cc1,20.6µM,n,u,u,18.4µM,n
CC1=C(C(=O)OC2CCCC2)C(c2ccc(C)o2)C2=C(CC(c3cccs3)CC2=O)N1 (stereo not given),u,n,u,n,u,20.6µM
COc1ccc(NC(=O)C(c2ccccn2)N(C(C)=O)c2ccc(C)cc2)cc1 (stereo not given),n,n,n,n,n,18µM
CCN(CC(=O)Nc1ccccc1C(F)(F)F)C(=O)c1ccc2c(c1)NC(=O)C(C)S2 (stereo not given),n,n,n,n,n,n
CCn1c(SCC(=O)N2CCN(c3ccc(Cl)cc3)CC2)nc2ccccc2c1=O,n,n,n,n,n,2.59µM
COc1ccccc1NCc1cccn1-c1nnc(N2CCCCCC2)s1,x,n,u,u,x,u
Cc1cc(C)c2[nH]c(O)c(N=NC(=S)NCC3CCCO3)c2c1 (stereo not given),n,n,n,n,n,u
COc1ccc(-c2oc3ncn4nc(COc5c(C)cccc5C)nc4c3c2-c2ccc(OC)cc2)cc1,x,n,n,n,x,n
CN(C)c1cc[n+](CC(=O)c2ccc(OC(F)F)cc2)cc1,u,n,n,18µM,n,n
O=C(Nc1ccccc1Br)c1ccc(OC(=S)N2CCOCC2)cc1,n,n,n,n,n,n
NC(=O)c1cccc(-c2coc3c(C(=O)NCCc4ccccc4)cccc23)c1,n,n,n,n,n,u
SMILES,HT1080NT lethal,HepG2 tox,TGFb SMAD3 inh,KB-3-1 cytotox,HT1080 IDH1KD tx,KB-V1 MDR tox
COC(=O)[C@]12CCCCC=C1N(Cc1ccco1)C(=O)[C@H](CC(=O)NCCCN1CCCC1=O)C2,n,x,x,n,n,n
CC1Cc2ccccc2N1C(=O)Cn1cc(C(F)(F)F)ccc1=O (stereo not given),n,n,n,n,n,n
COc1ccc(-c2nc(CSc3nncn4c3cc3sccc34)c(C)o2)cc1OC,x,n,n,x,x,x
O=C(Cc1ccc(F)cc1)Nc1cccc2cccnc12,n,n,n,n,n,16µM
CCCCN(C(C)=O)c1c(CC)nc2ccc(C(=O)NCCCN(C)C)cn12,n,n,n,n,n,n
CCOC(=O)N1CCN(c2nc3ccccc3nc2C(C#N)S(=O)(=O)c2ccc(C)cc2)CC1 (stereo not given),n,n,n,n,n,3.7µM
COc1ccc(C2CC(=O)Nc3c2c(C)nn3-c2nncc(-c3ccc(C)cc3)n2)c(OC)c1OC (stereo not given),x,n,u,n,x,n
O=S(=O)(NCc1ccc(Cl)cc1)c1ccc2[nH]c3c(c2c1)CCCC3,x,16µM,16µM,u,x,n
CCOC(=O)N1CCN(C(=O)c2cnn3c(C)c(Cc4ccc(C)cc4)c(C)nc23)CC1,n,n,u,n,n,3.66µM
CCOC(=O)c1ccc(NC(=O)NC2=NCCS2)cc1,2.59µM,n,n,n,2.31µM,u
CCCCCCCCN1C(=O)[C@H](CC(=O)N2CCSCC2)C[C@@]2(C(=O)OCC)CCCC=C12,u,x,x,u,u,23µM
Cc1[nH]n(-c2ccc([N+](=O)[O-])cc2)c(=O)c1C=NCCN1CCN(C(=O)c2ccc(F)cc2)CC1,n,n,n,n,n,n
CCN1C(=O)c2ccccc2Sc2ccc(NC(=O)c3ccc(C#N)cc3)cc21,x,n,n,n,x,n
NC(=S)N=Nc1c(O)n(Cc2ccc(F)cc2)c2ccccc12,n,n,n,n,n,n
CCOc1ccc(NC(=O)c2cc3ccccc3cc2O)cc1,n,n,n,n,n,n
CC(C)CNC(=O)c1ccccc1NC(=O)CCSc1ccccc1,n,n,n,n,n,20.6µM
Cc1ccccc1N1C(=O)C(Oc2ccc(Cl)cc2)C1CNCCCOC(C)C (stereo not given),16.4µM,n,u,n,16.4µM,n
CCOC(=O)CSc1nc2cc3c(cc2c(=O)n1CCCC(=O)NCCc1ccc(OC)c(OC)c1)OCO3,x,n,n,x,x,x
COc1ccc2c(c1)c1ncn(CCN3CCCCC3)c(=O)c1n2C,n[9.24 µM],n,n,n,n,n
CCc1nn2c(=O)cc(COC(=O)c3ccccc3NC(=O)c3ccc(C(C)(C)C)cc3)nc2s1,x,n,n,x,x,x
CC(C)CNC(=S)NNC(=O)c1csc2ccccc12,u,n,n,n,n,15µM
CN(C(=O)c1cccc(NC(=O)Cc2cccc(NC(=O)C3CCN(C(=O)c4ccccc4)CC3)c2)c1)C1CC1,n,n,n,n,n,n
COc1ccc(OCc2nnc3n2N=C(c2ccccc2)CS3)cc1,x,x,x,n,x,n
